Results as given in ChEMBL document CHEMBL4513216, “Probing the Open Global Health Chemical Diversity Library for Multistage-Active Starting Points for Next-Generation Antimalarials” (ACS Infect Dis, 2020).
In all, about 69,000 compounds went through this assay and about 8,600 (12%) showed an effect of 50% or more. The sample as a whole holds a higher share of strong results than the screen did.

The molecules below were run on Plasmodium berghei (assay: Screen against P. berghei liver stage (PbLuc), transformed with Luciferase, at 10uM). Conditions: tested at 10 uM.
Format: functional, HepG2
For `COc1ccc(Cl)cc1C(=O)N1C[C@@H](NC(=O)N(C)C)[C@H](C(C)C)C1`, the INHIBITION was 0.76%.
In the case of `Cc1c(-c2cccs2)nn2c(=O)c3c([nH]c12)CN(C(=O)C1CC1)C3`, the INHIBITION is reported as 43.7%.
`Cc1c(CN(C)C(=O)c2ccnn2C)cnn1C` showed an INHIBITION of 31.7%.
Work on `CCCOCC1CCN(C(=O)c2cnc(-c3csc(C)n3)nc2O)C1` (stereo unspecified) yielded an INHIBITION of -33.9%.
In the case of `Cc1nc(CN2C[C@@H]3COC[C@]3(COCC(=O)N(C)C)C2)cs1`, the INHIBITION is reported as 43.1%.
Work on `CCc1cc(NCCCNS(C)(=O)=O)nc(-c2ccccn2)n1` yielded an INHIBITION of 12.4%.
With `CN(C)C(=O)COCC1CN(Cc2cccs2)Cc2ncn(C)c21` (stereo unspecified) the INHIBITION was -47.8%.
For `N#Cc1ccccc1Cn1cncn1`, the INHIBITION was 25.3%.
Molecule `COC1CCN(C(=O)Nc2cc(C(F)(F)F)c[nH]c2=O)CC1` has an INHIBITION of -111%.
Molecule `CCC1C(=O)NCCN1c1ccnc(C(C)(C)C)n1` (stereo unspecified) has an INHIBITION of 26.8%.
Molecule `CC(C)N(C)S(=O)(=O)N(Cc1cccs1)Cc1cccs1` has an INHIBITION of 14.6%.
With `Cc1ccc(C(=O)N2Cc3ccccc3OC3(CCOCC3)C2)cn1` the INHIBITION was 52%.
For `CSc1ncccc1C(=O)N(CCO)Cc1ccccc1`, the INHIBITION was 21.4%.
Work on `CCn1c(C2CCCNC2)nn(Cc2ccc(C(=O)NC)o2)c1=O` (stereo unspecified) yielded an INHIBITION of 38.5%.
With `O=S(=O)(CC1CCCN1S(=O)(=O)c1cccnc1)c1ccccc1` (stereo unspecified) the INHIBITION was 13.2%.
`CN(C)c1ccc2c(c1)CN(C(=O)c1ccco1)C2c1cnco1` (stereo unspecified) showed an INHIBITION of -0.554%.
Molecule `Cc1cccc(C(=O)N2CCO[C@H]3[C@H](OCCN(C)C)CC[C@@H]32)n1` has an INHIBITION of 54%.
In the case of `COc1cccc(CN2C[C@@H]3COC[C@]3(COCc3ccccn3)C2)c1`, the INHIBITION is reported as 53.2%.
`Cn1ncc(C(=O)O)c1C(=O)Nc1nc2ccccc2s1` showed an INHIBITION of 45.4%.
`O=C(c1ccc(CNC2CCSC2)cc1)N1CCCC1` (stereo unspecified) was tested, and the INHIBITION was -4.12%.
`CN(Cc1ccccc1)CC1(O)CCCN(Cc2ccc(F)cc2)C1=O` (stereo unspecified) was tested, and the INHIBITION was 31.1%.
`c1cc(-c2cn[nH]c2)ccc1CN1CCCCC1` showed an INHIBITION of 10.6%.
In the case of `Cc1ccc(CNC(=O)COc2ccc3c(c2)OCC3O)cc1` (stereo unspecified), the INHIBITION is reported as 0.266%.
For `O=C(NC1CCCCC1)N1CCCC1c1nnc2n1CCNC2` (stereo unspecified), the INHIBITION was 32.5%.
`Cc1cc(C(=O)N(C)C)c2c(Br)cccc2n1` gave an INHIBITION of 40.7%.
For `COc1cccc(CNCCc2cc(F)cc3c2OCOC3)c1OC`, the INHIBITION was 30%.
Molecule `CC(C)C(=O)N1CCCC2(CCCN2CC2CCCC2)C1` (stereo unspecified) has an INHIBITION of -26.5%.
With `CC(C)(C)C(=O)N1C[C@@H]2COC[C@]2(c2nnc(C3CC3)o2)C1` the INHIBITION was -9.54%.
Work on `Cc1ncccc1NC(=O)[C@@H]1CC[C@@H]2[C@@H](CCN2Cc2cnn(C)c2)O1` yielded an INHIBITION of 0.734%.
Work on `Cc1cc(N(C)CCOc2ccccc2F)nc(N)n1` yielded an INHIBITION of 65.7%.
`CS(=O)(=O)CCSc1cccc(C#N)c1` gave an INHIBITION of 7.84%.
`COc1ccc(C2(C(=O)N3CC(c4cccnc4)C3)CC2(C)C)cc1` (stereo unspecified) showed an INHIBITION of 55.4%.
`O=C(CC1CC1)N[C@@H]1CN(Cc2ccoc2)C[C@@H]2CCCO[C@@H]21` was tested, and the INHIBITION was 3.25%.
Work on `COc1ccc(S(=O)(=O)N2CCC[C@@H]3CN(C(=O)C4CC4)C[C@@H]32)cc1` yielded an INHIBITION of 54%.
With `Cc1nc(C)c(C(=O)N2CCc3nnc(C4CCCCN4C)n3CC2)o1` (stereo unspecified) the INHIBITION was -4.68%.
`Cc1ccn2ncc(C(=O)N3CCCC(n4cccn4)C3)c2n1` (stereo unspecified) was tested, and the INHIBITION was 50.5%.
Work on `O=C(O)C1CC2(CCN(c3nccc4ccccc34)CC2)CN1` (stereo unspecified) yielded an INHIBITION of 93.1%.
Work on `Cn1cnc2cc(C(=O)NS(=O)(=O)c3ccc(F)cc3)ccc21` yielded an INHIBITION of 28.4%.
For `O=C1CC2(CCSC2)C(=O)N1Cc1ncc(-c2cccc(F)c2)o1` (stereo unspecified), the INHIBITION was -26.8%.
`CNc1ncc(C(=O)N2CCC(CCc3ccccc3)CC2)cn1` gave an INHIBITION of -25.2%.
With `COCCCNC(=O)CN(C)C(C)c1nc(C(C)C)no1` (stereo unspecified) the INHIBITION was 59.3%.
`CCSCCC(C)N(C)C(=O)c1ccc2nncn2c1` (stereo unspecified) gave an INHIBITION of 34.7%.
In the case of `Clc1ccc(OCCN2CCN(CCn3cncn3)CC2)cc1`, the INHIBITION is reported as 47.4%.
`OC[C@H]1CCCN1c1nccc(-c2c[nH]nc2C2CCCCC2)n1` showed an INHIBITION of 54.5%.
`O=c1c2c[nH]c(N3CCOCC3)nc-2cn1C1CCS(=O)(=O)C1` (stereo unspecified) was tested, and the INHIBITION was 24%.
For `CC1CN(C)CCN1C(=O)COc1cccc(Oc2ccccn2)c1` (stereo unspecified), the INHIBITION was 61.2%.
For `CN1CCC(N(C)C(=O)Nc2ccc(Cl)cc2)CC1`, the INHIBITION was -5.64%.
In the case of `CCCN(CCO)C(=O)C1CCC(=O)N(CCc2ccc(Cl)cc2)C1` (stereo unspecified), the INHIBITION is reported as -39.9%.
Work on `CCc1c(C)nc2ccccc2c1N1CCC(O)CC1` yielded an INHIBITION of 24.4%.
Molecule `CC(=O)NCCCNCc1c(C)nn(CC(C)C)c1N(C)C` has an INHIBITION of 61.1%.
`O=C(NCC1CC1)C1=NOC2(CCN(Cc3ccc4c(c3)OCO4)C2)C1` (stereo unspecified) was tested, and the INHIBITION was 6.38%.
`CN(C)c1nccc(C2CCCN2S(=O)(=O)c2cn(C)cn2)n1` (stereo unspecified) was tested, and the INHIBITION was 12.3%.
Molecule `COCCNC(=O)CCc1c(C)nn(-c2nc(C)c(C)c(=O)[nH]2)c1C` has an INHIBITION of -8.69%.
`Cc1ccc(S(=O)(=O)N2CC[C@@H](O)C2)c(F)c1` gave an INHIBITION of 2.25%.
`Cc1cccn2cc(CN3CCC(N4CCN(C)C4=O)CC3)nc12` gave an INHIBITION of -1.85%.
In the case of `CC(O)CCN(C)C(=O)Nc1ccc(Br)cc1` (stereo unspecified), the INHIBITION is reported as -12.1%.
For `Cn1cc(-c2nc3c(cc2C(=O)O)CCN(C(=O)C2CC2)CC3)cn1`, the INHIBITION was -27.1%.
With `CCOCc1cnc2n1CCN(C(=O)c1cccc3c1OCCO3)C2C` (stereo unspecified) the INHIBITION was 52.1%.
With `CC(C)CN1CCCC2(CCN(c3ccccn3)C2)C1` (stereo unspecified) the INHIBITION was 21.7%.
Molecule `COc1cccc(N2CCN(Cc3ccc(NC(C)=O)cc3)CC2=O)c1` has an INHIBITION of 38.5%.
`Cc1cc(NCc2csc(-c3ccsc3)n2)no1` gave an INHIBITION of -92.1%.
`Cn1c(=O)n(C)c2cc(NS(=O)(=O)Cc3ccccc3)ccc21` gave an INHIBITION of 2.03%.
In the case of `c1cc2c(cc1Cn1cc(C3CCOC3)nn1)CCCO2` (stereo unspecified), the INHIBITION is reported as 46.7%.
`COCc1cncc2c1CCN(Cc1cnn(C)c1)C2` gave an INHIBITION of -26.2%.
`Cc1ccc(OC2CCN(S(=O)(=O)N(C)C)CC2)nc1` showed an INHIBITION of 35.4%.
With `O=S(=O)(Cc1cc(-c2ccccc2)no1)CC1CCCO1` (stereo unspecified) the INHIBITION was -73.1%.
`CC1N(C)C(=O)COC12CCN(C(=O)CCc1ccccc1)CC2` (stereo unspecified) was tested, and the INHIBITION was 6.83%.
Molecule `CC(CNC(=O)c1ccc(F)cc1I)N1CCCC1` (stereo unspecified) has an INHIBITION of 55.8%.
`Cc1nccc(N2CCN(C3CCOCC3)CC(C(=O)N(C)C)C2)n1` (stereo unspecified) showed an INHIBITION of 25.8%.
With `N#CCCN(CC(F)(F)F)C(=O)c1cc(-n2cccn2)ccn1` the INHIBITION was -13.7%.
With `CNC(=O)NC(=O)CN1CCN(CC2CC2)c2ccccc21` the INHIBITION was 46.4%.
